PubChem BioAssay AID431 (Sanford-Burnham Center for Chemical Genomics, 2006)
About 1,100 (1.7%) of roughly 63,000 compounds were called active. Only a selection was taken, and actives are over-represented in it overall. Measured potencies and affinities stand elsewhere. A number with no mark means an inactive call.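 How the source made its calls: active means compounds whose percent cytotoxicity in the single-dose primary screen, scaled between solvent and toxic-drug controls, exceeds 50; inactive means the rest.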

assay: cytotoxicity in KRAS-transformed pancreatic duct cells, primary screen, cell-based, fluorescence, HTS (AID 431); conditions: HPDE-C7K KRASV12 cells, Alamar Blue viability, 48 h; at 10 µM; active compounds read high;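 further: 0% = DMSO solvent wells and 100% = doxorubicin-treated wells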

| Compound | cytotoxicity |
| --- | --- |
| CCN1C(=O)c2cccc3c(NC(=O)c4cccc(N5C(=O)CCC5=O)c4)ccc1c23 | -10.7% |
| CNC(=O)C1C2C=CC3(O2)C1C(=O)N(C1CC1)C3C(=O)NCc1ccc(OC)cc1 (stereo not drawn) | 3.6% |
| NC(=O)c1c(NC(=O)c2cccs2)sc2c1CCCCCC2 | 57.6% (active) |
| O=C(Nc1ccc2oc(-c3ccccc3F)nc2c1)c1cncc(Br)c1 | 14.2% |
| Cc1c(C(=O)OCC2CCCO2)[nH]c2c1C(=O)CC(c1ccco1)C2 (stereo not drawn) | 53.3% (active) |
| Cc1cccc(N(CC(=O)NC2CCCCC2)C(=O)CCC(=O)Nc2cc(C)ccn2)c1 | -11.1% |
| COc1ccc(CCNC(=O)C2CCN(C(=O)N(C)C)CC2)cc1OC | -12.4% |
| COC(=O)c1ccccc1NC(=O)CSc1nc(-c2ccco2)cc(C(F)(F)F)n1 | 51.7% (active) |
| COc1ccc(C2C3=C(CCCC3=O)Nc3nc(SCc4ccccc4)nn32)cc1OC (stereo not drawn) | -8.6% |
| CCc1nc(SCC(=O)Nc2cc(C)on2)n[nH]1 | -9.6% |
| COc1ccc2c(c1)c(=O)c(Br)c(C)n2Cc1ccccc1 | 0.5% |
| Cc1ccc(S(=O)(=O)c2c(C)nn(C(C)(C)C)c2OC(=O)C2CCCC2)cc1 | -5.1% |
| CC(=O)c1cc(F)c(N2CCCC2)cc1C | -6.1% |
| O=C(c1ccc(Cn2cc(Cl)cn2)cc1)N1CCN(c2ccccc2)CC1 | 4.2% |
| Cc1c(C(=O)OCCOC(C)C)[nH]c2c1C(=O)CC(c1ccco1)C2 (stereo not drawn) | 68.1% (active) |
| O=C(CCNC(=O)Cn1ccc2ccccc2c1=O)NCCCN1CCN(c2ccccc2F)CC1 | -16.9% |
| CS(=O)(=O)N1CCC(NC(=O)Cc2ccccc2)CC1 | -2.1% |
| Cc1c(C(=O)OCCOC(C)C)[nH]c2c1C(=O)CC(C)(C)C2 | -19.6% |
| COc1ccc2nc(NC(=O)c3cnccn3)sc2c1 | 4.7% |
| COc1ccc(-c2c3c(=O)n(C)c(=O)n(C)c3cn2Cc2ccccn2)cc1 | 7% |
| COc1ccc(-n2c3c(cc(C(=O)Nc4ccc5c(c4)C(=O)NC5=O)c2=O)C(=O)CCC3)cc1 | 61.2% (active) |
| COCCn1c(Cc2ccccc2)nnc1SCC(=O)NC(C)C | -14.6% |
| N=c1c(C(=O)NCc2ccccc2)cc2c(=O)n3ccccc3nc2n1Cc1ccco1 | 38.6% |
| Cn1c(-c2ccc3c(c2)OCO3)cnc1N | 8.4% |
| CCOC(=O)C1=C(C)OC(N)=C(C#N)C1c1ccsc1 (stereo not drawn) | 9.1% |
| OC(CN1CCN(c2cccc(C(F)(F)F)c2)CC1)c1c[nH]c2ccccc12 (stereo not drawn) | 30.5% |
| COc1ccc(C(=O)CCN2CCCCCC2)cc1 | -7.8% |
| CCOC(=O)N1CCN(C(=O)CCS(=O)(=O)c2ccc(Br)s2)CC1 | -3.8% |
